# Measurements as given in ChEMBL document CHEMBL3988442, “University of Dundee, Small-Polar-MMV Screening Library” (2021).
# What was measured:
# [1] = molecular target: T1, Aspartate--tRNA(Asp/Asn) ligase (Mycobacterium tuberculosis (strain ATCC 25618 / H37Rv)) (UniProt P9WFW3); test: Assay for Asp RNA synthetase-1 from Mycobacterium tuberculosis; type: functional; parameters: scale not given: direction of the effect not stated beside the values; details: 30 µM; note: in the data most compounds retested in dose-response had high values
# T1 sequence (whole entry): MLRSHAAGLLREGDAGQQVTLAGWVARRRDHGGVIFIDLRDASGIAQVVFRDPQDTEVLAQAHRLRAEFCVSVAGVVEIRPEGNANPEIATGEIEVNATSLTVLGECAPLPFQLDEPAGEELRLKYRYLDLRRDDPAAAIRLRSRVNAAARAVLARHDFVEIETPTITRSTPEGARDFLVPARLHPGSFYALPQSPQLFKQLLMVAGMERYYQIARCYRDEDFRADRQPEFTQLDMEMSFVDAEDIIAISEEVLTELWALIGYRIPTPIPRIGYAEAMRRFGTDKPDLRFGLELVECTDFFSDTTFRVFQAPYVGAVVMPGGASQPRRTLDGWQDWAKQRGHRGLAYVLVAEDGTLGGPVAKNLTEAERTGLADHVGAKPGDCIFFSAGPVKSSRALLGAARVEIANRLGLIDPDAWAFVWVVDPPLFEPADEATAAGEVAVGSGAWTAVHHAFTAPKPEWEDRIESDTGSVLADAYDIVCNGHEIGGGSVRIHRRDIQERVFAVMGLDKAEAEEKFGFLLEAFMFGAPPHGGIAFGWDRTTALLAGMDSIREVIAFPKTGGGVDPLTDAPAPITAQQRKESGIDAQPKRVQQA
# [2] = molecular target: Shiga toxin 2 (Escherichia coli O157:H7) (UniProt P09385+P09386); test: E. coli 0.157:H7 Shiga Toxin SOP - stx2 screening assay; type: functional; parameters: scale not given: direction of the effect not stated beside the values; details: 30 µM
SMILES,Percent Effect [1],Percent Effect [2]
Clc1ccccc1-c1nc(CNC2CCc3ncnn3C2)cs1 (centres undefined),-0.745%,-6.39%
CCOCCN1CCN(Cc2cccc(C(=O)N(C)C)c2)CC1,-3.67%,-26.9%
CC(C)N(CC(N)=O)Cc1csc(COc2ccc(F)cc2)n1,-2.28%,1.96%
CC(C)CNC(=O)NC(=O)CNc1ccccc1SCC(C)C#N (centres undefined),-5.03%,4.99%
CNc1nc(C(=O)N2CCCC(c3nccn3CC3CCC3)C2)cs1 (centres undefined),10.9%,2.21%
Cc1cnn(C2CN(CC(=O)NCCc3ccccc3)C2)c1,-1.74%,32.1%
Cc1cc(C)c(CNC(=O)N(C)CC2CCCCO2)c(=O)[nH]1 (centres undefined),2.7%,28.8%
O=C(CC1CC1)N1CC[C@H]2[C@@H]1CCC(=O)N2c1cccnc1,-4.48%,-0.916%
Cn1cc(C(=O)NCc2cn3c(n2)CN(CC2CCOCC2)CC3)cn1,-2.89%,-14.5%
COc1c(C(=O)NCc2cccnc2)nnn1Cc1ccc(C)cc1,-4.7%,-4.95%
Cc1ccc(-n2nnc(CC(=O)N3CCOCC3)c2C)cc1,2.26%,-28%
Cc1ccc(CNC(=O)CN2CCN(CC(O)c3ccco3)CC2)cc1 (centres undefined),-6.22%,-10.6%
O=C(NCCOc1ccc2c(c1)CCC2)N1CCS(=O)(=O)CC1,-1.48%,-52.5%
O=C(c1ccc(Br)o1)N1CCN(Cc2ccc(OC(F)(F)F)cc2)CC1,-5.95%,16.1%
O=c1cc2c(nn1CN1CCOCC1)CCC2,2.64%,-10.5%
Cc1cc(N2CCN(CC(=O)N(C)C)CC2)nc(-c2ccncc2)n1,-3.92%,-5.53%
O=C1N(c2cccc(Cl)c2)Cc2nc(=O)n(Cc3cccc(F)c3)n21,6.56%,-11.3%
